# Hit rate of the full screen: of about 52,000 compounds, about 1,700 (3.3%) were called active. For the sample, actives were picked, then their nearest neighbours and some compounds at random. Unmarked numbers belong to inactive results. No stated cut-off is given here; in the data, active means survival mostly below about 52% (no sharp cut-off); inactive means mostly above about 56%.
# Tested on: Wild type
# Assay: S. aureus survival, RN4220 and DeltatarO strains – OD600, teichoic acid synthesis inhibitors, primary screen (AID 463173)
# Conditions: S. aureus RN4220 wild type/DeltatarO growth, OD600, 18 h, hits give low values, screened at 18.75 µg/mL (by protocol)
row,SMILES,survival
1,CCOC(=O)CNc1ncnc2c1nnn2C,22%
2,CC(C)(C)C(=O)Nc1nnc2n1CCS2,77%
3,Cc1oc(-c2ccc(Cl)cc2)nc1CN1CCCC(C(=O)NCc2ccc(Cl)cc2)C1 (centres undefined),85%
4,Cc1ccc(NC(=O)N2CCN(C(=O)c3nsc4ccccc34)CC2)cc1C,-6% (active)
5,CCC(=O)C1=C(c2ccc(C)cc2)N(C(=O)CC)n2c(nnc2C2CCCCC2)S1,76%
6,COc1ccccc1NC(=O)CCn1nc(-c2ccccc2OC)c2c(C)cc(C)nc21,111%
7,COc1ccc(-c2cc(C(F)(F)F)nc(SCC(=O)N(C)Cc3ccccc3)n2)cc1OC,45%
8,Cc1nc2ccccn2c(=O)c1NC(=O)c1ccc(F)c(F)c1,80%
9,O=C(c1ccc2c(Cl)c3c(nc2c1)CCCC3)N1CCN(c2cccc(Cl)c2)CC1,62%
10,CCOC(=O)c1c(S(=O)(=O)N2CCC(C(=O)Nc3ccc(OCC)cc3)CC2)c(C)n(C)c1C,125%
11,CC(=O)C1=C(c2ccc(Cl)cc2)N(C(C)=O)n2c(nnc2C2CCCCC2)S1,85%
12,COc1ccc(C)cc1NC(=O)N1CCN(c2cc(-c3noc(C)n3)ccc2C)CC1,85%
13,COc1cccc(C2C=C(c3ccc(C)c(C)c3)Nc3nnnn32)c1OC (centres undefined),71%
14,Cc1ccc(-n2c(C)cc(CO)c2C)cc1,100%
15,COC(=O)c1ccc(NC(=O)CN2CCCN(Cc3ccc(Cl)cc3)S2(=O)=O)cc1,110%
16,COc1ccc(NS(=O)(=O)c2ccc3[nH]c4c(c3c2)CCCC4)c(OC)c1,99%
17,Cc1ccc(Sc2c(C)nn(C(=O)COc3ccccc3Br)c2C)cc1,90%
18,Cc1ccc2c(=O)cc(C(=O)Nc3nc4ccc(Cl)cc4s3)oc2c1,65%
19,COc1ccccc1CNC(=O)c1ccc2c(c1)N(Cc1cccc(C)c1)C(=O)c1ccccc1S2(=O)=O,90%
20,CCOc1ccccc1CNC(=O)c1cnn(-c2ccc(C)cc2)c1-n1cccc1,10% (active)
21,CCOC(=O)C(Cc1c[nH]c2ccccc12)NC(=O)COc1ccc(Cl)c(C)c1 (centres undefined),8% (active)
22,CC(=O)c1cc2c(cc1N/C(=N/S(=O)(=O)c1ccc(Cl)cc1)c1ccc(F)cc1)OCO2,80%
23,COCCCNC(=O)c1cc(-c2cccnc2)nc2ccccc12,118%
24,CN(C)c1ccc(C(CNS(=O)(=O)c2ccc(Cl)cc2)N2CCCC2)cc1 (centres undefined),-3% (active)
